Reference: PubChem BioAssay (NCI)
The panel holds about 83,000 compounds, 20% with a hit somewhere; the sample as a whole holds those more often.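 Cells were grown in 96-well plates and exposed to the test compound at a single concentration for 48 hours; results are reported as percent growth, with values below 10 considered active.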 A number with no mark means an inactive call. Calls of active or inactive are those of the source.

test system: CCRF-CEM leukemia; experiment: NCI-60 one-dose screen, 48 h (100 = growth as untreated, 0 = no growth, -100 = all killed); settings: 10 µM unless noted
Method: Growth inhibition of the CCRF-CEM human tumor cell line is measured as a screen for anti-cancer activity. Cells are grown in 96 well plates and exposed to the test compound for 48 hours. Compounds are tested at a single concentration, which is 10^-5 M for most compounds. The reported endpoint is percent growth (GI% or GIPRCNT), where numbers from 0 - 100% represent growth inhibition, and numbers from -100% - 0 represent cell death. For example, a value of 40 represents 60% growth inhibition. A value of 0 means no net growth occurred over the course of the experiment. A value of -40 indicates 40% of cells at the beginning of the experiment died by the end of the experiment. A value of -100 means all cells are dead at the end of the experiment.
NCI-60 Human Tumor Cell Lines Screen was performed using the standard one-dose NCI protocol, which is described in more detail at https://dtp.cancer.gov/discovery_development/nci-60/default.htm.
Compounds with GIPRCNT values below 10 were considered active. Activity score was based on GIPRCNT using the following formula: […]
Score is 0 for GIPRCNT values of 100 or above, 50 for GIPRCNT values of 0, and 100 for GIPRCNT values of -100.

Row | Compound | growth
1 | COc1cccc(Cn2c(-c3nonc3NC(C)=O)nc3ccccc32)c1 | 41%
2 | O=C(Nc1cccc(Cl)c1)Nc1cc(C(F)(F)F)ccc1Cl | 17%
3 | Cc1ccc(NC(=O)c2[nH]c(SCCN(C)C)nc2-c2ccc(F)cc2)cc1C#Cc1cnc2cccnn12 | 1.64% (active)
4 | NS(=O)(=O)c1ccc(N2N=C(c3cccs3)CC2c2ccccc2O)cc1 (stereo not given) | 4.36% (active)
5 | COc1ccc2cc(-c3nc(C)c(C(C)=O)c(-c4ccc(C)cc4)n3)ccc2c1 | 89.7%
6 | O=C1OCC2=C1C(c1cccc(Br)c1)c1cc3c(cc1N2CCO)OCCO3 (stereo not given) | 9.31% (active)
7 | CN=C1C=C/C(=N/N=c2/ccn(O)cc2C)C=C1C | 105%
8 | COc1ccc(/C=c2\c(=O)n(-c3ccccc3)c3nn4c(n23)=NNC42CCCCC2)cc1 | 101%
9 | CCN(C)CCCOc1ccc(/C(=C(\C)Cc2cccc(OC)c2)c2ccc(OC(C)=O)cc2)cc1 | 96.6%
10 | Oc1ccc(-c2cnc(-c3ccccc3)[nH]2)c(O)c1 | -41.7% (active)
11 | Cc1ccc(N2C3c4ccccc4N(S(=O)(=O)c4ccc(C)cc4)C2c2ccccc2N3S(=O)(=O)c2ccc(C)cc2)cc1 | 89.2%
12 | COc1ccc2nc(NC(=O)/C(=C/c3cc(OC)c(OC)c(OC)c3)c3ccc(OC)c(OC)c3)sc2c1 | 98.6%
13 | COc1cccc(CC(C)=C(c2ccc(OCCCN(C)C)cc2)c2ccc(OCCCN(C)C)cc2)c1 | -53.3% (active)
14 | CCCCC(CCc1ccccn1)C(=O)c1ccccc1 (stereo not given) | 98.3%
15 | COc1c(B(O)O)cccc1-c1nc2ccc3[nH]ncc3c2c2c1CCCC2 | 6.99% (active)
16 | Nc1ccc(C(OC(=O)c2cc3ccccc3c(Cc3c(O)c(C(=O)OC(c4ccc(N)cc4)(c4ccc(N)cc4)c4ccc(N)cc4)cc4ccccc34)c2O)(c2ccc(N)cc2)c2ccc(N)cc2)cc1 | 21.6%
17 | Brc1cccc(-n2ncc3c(Nc4ccc(-c5nnc(-c6ccccc6)o5)cc4)ncnc32)c1 | 118%
18 | FC1(F)CCN(Cc2c[nH]c3cc(Cl)ccc23)C[C@H]1CCc1ccccc1 | 45.9%
19 | CC(=O)OC1Oc2cc(C)c(C)cc2-c2oc(=O)c(-c3cc4ccccc4oc3=O)cc21 (stereo not given) | 94%
20 | NC(=O)c1noc(C(=O)c2ccccc2)c1N | 98.8%

Row | Compound | growth
21 | Cc1cc(-c2nnc(/C=C/c3ccc4c(c3)OCO4)o2)n[nH]1 | 58.1%
22 | CCN1CCN(Cc2ccc(NC(=O)c3nc4ccc5[nH]ncc5c4c4c3CCCC4)cc2C(F)(F)F)CC1 | 3.68% (active)
23 | CC(C)[C@H](CN)NC[C@H](C)NS(=O)(=O)c1ccc(C(C)(C)C)cc1 | 91.5%
24 | CCc1ccc2c(c1)N(CCO)C1=C(C(=O)OC1)C2c1cccc(Br)c1 (stereo not given) | 11.9%
25 | CCCCNCCC(O)c1cc2ccc(C(F)(F)F)cc2c2cc(C(F)(F)F)ccc12 (stereo not given) | -45.5% (active)
26 | CC(=O)Nc1nonc1-c1nc2ccccc2n1Cc1ccc(C(C)(C)C)cc1 | 78.4%
27 | Cc1ccc(NC(=O)c2nc(S(C)=O)oc2-c2ccc(F)cc2)cc1Nc1nccc(-c2cccnc2)n1 (stereo not given) | 2.57% (active)
28 | Nc1nonc1-c1nc2ccccc2n1Cc1ccc(F)cc1 | 54.2%
29 | Clc1ccc(-c2nc(Br)cn3ccnc23)cc1 | 92.8%
30 | Fc1ccc(-c2ccnc3nc(-c4ccncc4)nn23)cc1 | 110%
31 | COc1ccc(-c2nnc(SCC(=O)Nc3ccc(C(=O)/C=C/c4ccc(Cl)cc4)cc3)n2-c2ccccc2)cc1 | 86.5%
32 | CCCCCCCCCCCCCCCc1cc(O)ccc1[N+](=O)[O-] | 9.46% (active)
33 | Clc1ccc2c(c1)-c1ccccc1C1=NCCN12 | 28.4%
34 | O=C(NO)c1ccc(NCc2csc3ccccc23)cc1 | 44.7%
35 | O=C(CSc1ccc(Cl)cc1)Nc1ccc(-c2nc3ccccc3s2)c(Cl)c1 | 41.6%
36 | C1=C\CCCCN2CC[C@H]3[C@H](CCCC/C=C\CCCN4C[C@@H](CCCCC/1)C[C@@H]3C4)C2 | 7.61% (active)
37 | COc1ccc(Nc2ncnc3c2sc2nc(C)cc(C)c23)cc1 | 104%
38 | Oc1[nH]c2ccc(Cl)cc2c1/C=c1/ccc2c(c1)N=C(c1ccc(F)cc1)N=2 | 7.83% (active)
39 | Cc1cccc(C(=O)O)n1 | 146%
40 | COc1cccc2nc(Nc3cccc(NC(=O)c4ccc(N5CCN(C)CC5)c(C(F)(F)F)c4)c3)ccc12 | 12.5%
